Measurements: PubChem BioAssay (Tox21)
Records with an inconclusive call do not appear. A call without a number means that no potency is given here. Activity calls are given as the source filed them. Calls come from the whole dose curve; as a rule, active = well fitted inhibition curve with a large enough effect in the signal ratio in the repeat runs (not every such curve was filed as active); inconclusive = weak or mixed curves, or effect the other way; inactive = no such curve, though single readings can be large or run the other way; the % refers to the signal ratio.

These compounds were tested against Glucocorticoid receptor (Homo sapiens) (UniProt P04150) (assay: qHTS assay to identify small molecule antagonists of the glucocorticoid receptor (GR) signaling pathway (AID 720692)). Conditions: GR-bla HeLa, beta-lactamase FRET ratio, dexamethasone-stimulated, 18 h; series mostly up to 58.5 µM.
Sequence of Glucocorticoid receptor (Homo sapiens) (P04150 whole entry, looked up): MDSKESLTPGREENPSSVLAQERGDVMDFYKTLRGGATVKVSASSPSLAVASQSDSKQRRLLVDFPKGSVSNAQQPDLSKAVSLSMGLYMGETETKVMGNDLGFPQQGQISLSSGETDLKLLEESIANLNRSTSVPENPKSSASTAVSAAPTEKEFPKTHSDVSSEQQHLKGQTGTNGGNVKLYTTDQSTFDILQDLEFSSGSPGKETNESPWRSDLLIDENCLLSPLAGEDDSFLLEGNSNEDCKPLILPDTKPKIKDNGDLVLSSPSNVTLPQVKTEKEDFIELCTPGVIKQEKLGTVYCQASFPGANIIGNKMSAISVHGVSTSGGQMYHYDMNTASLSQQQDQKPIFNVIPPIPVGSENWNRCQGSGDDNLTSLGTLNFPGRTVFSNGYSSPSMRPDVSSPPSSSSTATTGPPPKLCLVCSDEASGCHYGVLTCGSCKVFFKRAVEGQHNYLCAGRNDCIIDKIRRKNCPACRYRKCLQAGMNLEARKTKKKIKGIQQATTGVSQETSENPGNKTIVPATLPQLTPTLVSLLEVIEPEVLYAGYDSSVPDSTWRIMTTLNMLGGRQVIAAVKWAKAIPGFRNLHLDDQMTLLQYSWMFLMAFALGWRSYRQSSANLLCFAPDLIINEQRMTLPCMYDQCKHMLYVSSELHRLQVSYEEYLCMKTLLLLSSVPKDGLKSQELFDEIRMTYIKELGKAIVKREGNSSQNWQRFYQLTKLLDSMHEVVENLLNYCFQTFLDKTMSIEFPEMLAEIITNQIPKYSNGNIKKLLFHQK
Summary of the method: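 Tox21 10K library screened in concentration-response for blockade of dexamethasone (5 nM final)-induced GRE-bla reporter activity in HeLa cells; 18 h treatment, fluorescence read.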
For `C=C(C)C(=O)NCCC[N+](C)(C)C`, the Potency was “inactive”. In the case of `C(=C(c1ccccc1)c1ccccc1)c1ccccc1`, the Potency is reported as “inactive”. `CCCCNc1ccccc1` was tested, and the Potency was “inactive”. `Nc1cc(N)cc(C(=O)O)c1` was tested, and the Potency was “inactive”. For `NC(=O)CCCCC1CCSS1` (stereo not given), the Potency was “inactive”. In the case of `Cc1nccn1CC1CCc2c(c3ccccc3n2C)C1=O` (stereo not given), the Potency is reported as “inactive”. With `CCC(=O)c1cccc(Cl)c1` the Potency was “inactive”. With `Fc1ccccc1-c1ccccc1` the Potency was “inactive”. For `NC(=S)Nc1cccc2ccccc12`, the activity change, negative = inhibition was -3.43% [at 7.04 µM] (inactive). For `CC12CCC(CC1=O)C2(C)C` (stereo not given), the Potency was “inactive”.
